MBD2 DNA inh – blocks human MBD2 binding to methylated DNA. Q9UBB5. TR-FRET, MBD2 binding to methylated oligonucleotide. inhibition, % at 4.4 µM. 370,000 compounds, 0.31% hits; in the data active = inhibition above about 13%
Target sequence (Q9UBB5 whole entry, looked up): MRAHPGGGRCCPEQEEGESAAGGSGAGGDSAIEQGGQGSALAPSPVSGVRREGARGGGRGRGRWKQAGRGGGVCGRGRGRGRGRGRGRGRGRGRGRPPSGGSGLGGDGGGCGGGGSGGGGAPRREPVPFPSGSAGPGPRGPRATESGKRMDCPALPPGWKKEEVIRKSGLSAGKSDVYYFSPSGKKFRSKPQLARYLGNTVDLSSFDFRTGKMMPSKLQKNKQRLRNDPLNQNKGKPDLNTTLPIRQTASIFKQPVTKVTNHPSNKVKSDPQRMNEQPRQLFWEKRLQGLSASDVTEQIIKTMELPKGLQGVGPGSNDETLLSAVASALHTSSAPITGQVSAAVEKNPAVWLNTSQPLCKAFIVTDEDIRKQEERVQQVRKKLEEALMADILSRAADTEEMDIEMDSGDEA
Casp6 inh – caspase-6 (human) enzyme inhibition; 350,000 compounds, 0.53% hits; inhibition, % at 12.5 µM; AID 686996; purified caspase-6, Z-VEID-R110 cleavage fluorescence; P55212;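 active = mean inhibition across replicates at least about 35%, with every replicate also reaching that limit, limit read from the data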
LEDGF integ inh – blocks HIV-1 LEDGF/p75-dependent DNA integration; inhibition, % at 3.7 µM; TR-FRET IN-LEDGF/p75 DNA integration, Eu/Cy5; 370,000 compounds, 0.64% hits; AID 743269;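 active = inhibition above the screen-wide mean plus 3 SD, cut at about 13% in these data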;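 note: signal is the Cy5 over europium emission ratio at 671 and 618 nm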
UHRF1 MBD2 ctr – UHRF1 methyl-DNA binding inhibition; Q96T88; UHRF1 binding to methylated oligo, TR-FRET; inhibition, % at 4.4 µM; 370,000 compounds, 0.75% hits; in the data active = inhibition above about 21%;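 note: UHRF1 SRA domain binding a hemimethylated CpG hairpin DNA probe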
Hits are given with their value; 0 = inactive; - = not tested or not shown. In the library only some 1.4% were active in any assay of this set; here they are far more common.

SMILES | MBD2 DNA inh | Casp6 inh | LEDGF integ inh | UHRF1 MBD2 ctr
Cc1cc(C(C)(C)C)c(O)c(C(C)(C)C)c1 | 0 | 0 | 0 | 0
CC(C)c1ccc(C(=O)N2CCCC(c3cc(C(=O)Nc4ccccc4Cl)no3)C2)cc1 (configuration not stated) | 0 | 57 | 0 | 0
Brc1ccc(CSc2ccc3nnc(-c4cccnc4)n3n2)cc1 | 0 | 0 | 0 | 0
Cc1c(N2C(=O)/C(=C/c3cccc4ccccc34)SC2=S)c(=O)n(-c2ccccc2)n1C | 0 | - | 0 | 30.8
CCOC(=O)c1sc2nc(OCc3cccnc3)cc(C)c2c1N | 25 | 0 | 0 | 55
CC(C)Cc1ccc(CN2C(C)C(=O)N(Cc3cn(Cc4ccco4)nn3)CCS2(=O)=O)cc1 (configuration not stated) | 0 | 46 | 0 | 0
NS(=O)(=O)c1ccc(CCNC(=O)C2Cc3ccccc3CN2C(=O)c2ccco2)cc1 (configuration not stated) | 0 | - | 0 | 0
COc1c(Cl)cc(C(=O)NN)cc1Cl | 0 | 0 | 0 | 0
CCCN1C[C@H](C)[C@H](OC)CN(C)C(=O)c2ccc(NC(=O)Nc3ccccc3F)cc2OC[C@@H]1C | - | 0 | - | -
Cc1cc(C)cc(NC(=O)C2CCCN(c3nccc(C)n3)C2)c1 (configuration not stated) | - | 0 | - | -
CC(C)NC(=O)C1(C)CCN1C(=O)c1ccc2c(c1)OCO2 (configuration not stated) | 0 | 71 | 0 | 0
CC(C)C(=O)Nc1cccc(N2CCN(CCCN3C(=O)C4CCCCN4C3=O)CC2)c1 (configuration not stated) | 0 | 0 | 0 | 23
CN1CCN(C(=O)c2cc(Cl)cc(Cl)c2)CC1 | 0 | 65 | 0 | 0
CC1=C(C#N)c2nc(N)c(C#N)c(C)c2/C1=C\c1ccc(-c2ccccc2C(=O)O)o1 | 0 | 53.6 | 0 | 0
COCc1cc(=O)n2[nH]c(-c3ccsc3-n3c(C)ccc3C)cc2n1 | 36 | - | 81 | 72
O=C(NC1CCCC1)[C@@H]1[C@@H](CO)[C@@H]2Cn3c(ccc(-c4cccnc4)c3=O)[C@@H]2N1CCc1ccccc1 | - | 0 | - | -
CS(=O)(=O)N(CC(=O)N1CCOCC1)c1ccc(Cl)cc1 | 0 | 0 | 0 | 0
Cn1c(=O)[nH]c(=O)c2[nH]c(NCCCN3CCOCC3)nc21 | 0 | - | 0 | 23
C=C1CC(/C=C/c2cc(OC)c(OC)c(OC)c2)OC1=O (configuration not stated) | - | 0 | - | -
CC(C)CC#Cc1cnc2c(c1)C(=O)N([C@H](C)CO)C[C@@H](C)[C@H](CN(C)C(=O)c1cnccn1)O2 | - | 0 | - | -
O=C([C@H]1[C@H](CO)[C@H]2Cn3c(ccc(C4=CCCCC4)c3=O)[C@H]2N1Cc1nccs1)N1CCOCC1 | - | 0 | - | -
O=C(OCCO)c1c(-c2ccccc2)oc2c1C(OCCO)CCC2 (configuration not stated) | 0 | 0 | 0 | 0
CN1C(=O)c2cc(NC(=O)Cc3ccccc3)ccc2OC[C@H]2O[C@@H](CC(=O)NC3CCC3)CC[C@@H]21 | - | 0 | - | -
S=C(Nc1ccc(Cl)cc1)NN1CCOCC1 | 0 | 0 | 0 | 30.4
Clc1ccc(/C=N/c2c(-c3ccco3)nc3ccccn23)cc1 | 0 | - | 0 | 0
SMILES | MBD2 DNA inh | Casp6 inh | LEDGF integ inh | UHRF1 MBD2 ctr
CC(C)NC(=O)Nc1ccc2c(c1)C(=O)N([C@H](C)CO)C[C@@H](C)[C@@H](CN(C)S(=O)(=O)c1ccc(Cl)cc1)O2 | - | 0 | - | -
Cc1c(C(=O)Nc2ccc(S(=O)(=O)NCC3CCCO3)cc2)cccc1[N+](=O)[O-] (configuration not stated) | 0 | 0 | 0 | 20.9
CSc1nnc(CNS(=O)(=O)c2ccc(Cl)cc2)n1C | 0 | 0 | 0 | 26
CCN1C(=O)N/C(=C/c2ccc(C)o2)C1=O | 0 | 42 | 0 | 0
COCC(=O)N1CCCCN2[C@@H](CO)[C@@H](c3ccc(-c4ccccc4)cc3)[C@@H]2C1 | - | 0 | - | -
O=C(c1cccnc1)N1C[C@@H]2[C@H](c3ccccc31)[C@@H](CO)N2C(=O)C1CCOCC1 | - | 0 | - | -
C[C@@H]1CN([C@@H](C)CO)C(=O)c2cc(-c3ccc(F)cc3)cnc2O[C@H]1CN(C)CC1CCCC1 | - | 0 | - | -
NS(=O)(=O)c1ccc(NC(=O)CSc2nnc(NC3CC3)s2)cc1 | 0 | 36 | 0 | 0
CC1=C(C(=O)OC(C)C)C(c2cccnc2)C2=C(CCCC2=O)N1 (configuration not stated) | 0 | - | 0 | 91
C[C@@H]1CN([C@H](C)CO)S(=O)(=O)c2ccc(C#CC3CC3)cc2O[C@@H]1CN(C)C(=O)c1cccnc1 | - | 0 | - | -
O=C(COC(=O)Cc1ccc(Cl)cc1)NCc1ccco1 | 0 | 42 | 0 | 0
COc1cc2c(ccc3cc(OC)c(OC)c(O)c32)cc1O | 27 | 86 | 36 | 52
O=C(C[C@@H]1CC[C@@H]2[C@H](COC[C@H](O)CN2S(=O)(=O)c2cccc(Cl)c2)O1)NCc1ccc2c(c1)OCO2 | - | 0 | - | -
O=C(C[C@H]1CC[C@@H](NC(=O)NC2CCCCC2)[C@@H](CO)O1)NCc1ccccc1 | - | 0 | - | -
COC(=O)c1c(NC(=O)CN2CCC3(O)CCCCC3C2c2ccc(F)cc2)sc(C)c1C (configuration not stated) | 0 | - | 0 | 0
C[C@H](CO)N1C[C@H](C)[C@@H](CN(C)C(=O)Cc2cccnc2)Oc2cc(C#CC3(O)CCCC3)ccc2S1(=O)=O | - | 0 | - | -
O=C(N[C@H]1CC[C@@H](CCNS(=O)(=O)c2ccc(Cl)cc2)O[C@H]1CO)c1cnccn1 | - | 0 | - | -
COc1ccc(NC2=C(C(C)=O)C(c3ccccc3)C(C(C)=O)C(C)(O)C2)cc1 (configuration not stated) | 0 | 0 | 0 | 61
CC(C)NC(=O)N1[C@H](CO)[C@@H](c2ccccc2)C12CN(C(=O)Cc1cccnc1)C2 | - | 42.0 | - | -
O=c1cc(-c2c(O)c3ccccc3n(Cc3ccccc3)c2=O)[nH][nH]1 | 0 | 55.6 | 0 | 0
CCc1ccc2nc3nc(C)cc(C)c3c(N)c2c1 | 0 | 0 | 0 | 22.2
Cc1ccccc1NC(=O)CCS(=O)(=O)c1cccc2nonc12 | 0 | 0 | 0 | 0
CC1Cc2ccccc2N1C(=O)CSc1ccccn1 (configuration not stated) | 0 | 0 | 0 | 0
O=C(NCC1OCCc2ccccc21)c1ccc(NC(=O)c2ccccc2Cl)cc1 (configuration not stated) | 0 | - | 0 | 21
Cc1ccccc1N/C(SCc1ccc(Cl)cc1)=C(/C#N)C(=O)NCc1ccco1 | 0 | - | 0 | 22
SMILES | MBD2 DNA inh | Casp6 inh | LEDGF integ inh | UHRF1 MBD2 ctr
COc1ccc(Nc2nc(=O)c3cc([N+](=O)[O-])ccc3s2)cc1 | 0 | 0 | 0 | 25
Cn1c(=O)[nH]c(=O)c2c1ncn2CCN1CCOCC1 | 0 | - | 0 | 0
COC1=C[C@H](C(=O)NCc2ccc(Cl)cc2)C(C)C(c2ccccc2)CC1=O (some centres not stated) | 0 | - | 0 | 0
CS(=O)(=O)c1cccc(C(=O)Nc2cccc(-c3nc4ccccc4[nH]3)c2)c1 | 0 | 0 | 0 | 20.8
Cc1ccc(S(=O)(=O)N(C)C[C@@H]2Oc3ccc(NC(=O)Nc4ccccc4)cc3CC(=O)N([C@@H](C)CO)C[C@H]2C)cc1 | - | 0 | - | -
CC(C)CNc1cccc2c1S(=O)(=O)N(Cc1ccc(F)cc1)[C@@H](C)[C@H](c1ccccc1)O2 | 0 | 0 | 0 | 0
C[C@H](CO)N1C[C@H](C)[C@H](CN(C)Cc2cccc(C(=O)O)c2)OCc2cnnn2CCCC1=O | - | 0 | - | -
